# Sm TGR block: inhibitors of Schistosoma mansoni thioredoxin glutathione reductase. Q962Y6. purified TGR, DTNB reduction, TNB absorbance 405 nm. Potency, µM (series often up to 114 µM), for inactives: at the top dose activity change, negative = inhibition, hits mostly inhibitors. 360,000 compounds, 3% hits; further: nearly all actives have a fitted effect of over 60% in size
#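 Kinetic colorimetric format: TGR-catalysed, NADPH-driven DTNB reduction monitored via TNB absorbance. Enzyme dispensed at 20 nM; compound exposure 15 min at room temperature before reaction start.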
# AMA1 RON2 block: disrupts binding of P. falciparum AMA1 to RON2; AlphaScreen AMA1-biotinylated RON2 peptide binding; Potency, µM (highest dose often 58.2 µM), for inactives: top-dose activity change, negative = inhibition, usual class: inhibitors; 360,000 compounds, 0.2% hits;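 further: 0% = vehicle wells and -100% = peptide control; nearly all actives have a fitted effect of over 45% in size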
#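 AMA1 (3D7) with his tag at 25 nM final met compounds first, then biotinylated RON2 peptide at 25 nM; detection used donor plus acceptor beads, 10 µg/mL apiece, read by AlphaScreen after 30 min at room temperature.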
# AmpC detergent: blocks E. coli AmpC beta-lactamase in detergent assay | AID 485294 | Potency, µM (titrated, usually from 114 µM), inactives show top-dose activity change, negative = inhibition, hits mostly inhibitors | 370,000 compounds, 0.041% hits | AmpC hydrolysis of nitrocefin, absorbance 480 nm, 0.01% Triton | P00811;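 further: 0% = no-compound wells and -100% = no-enzyme wells; nearly all actives have a fitted effect of over 25% in size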
# Target sequence (P00811 whole entry, looked up): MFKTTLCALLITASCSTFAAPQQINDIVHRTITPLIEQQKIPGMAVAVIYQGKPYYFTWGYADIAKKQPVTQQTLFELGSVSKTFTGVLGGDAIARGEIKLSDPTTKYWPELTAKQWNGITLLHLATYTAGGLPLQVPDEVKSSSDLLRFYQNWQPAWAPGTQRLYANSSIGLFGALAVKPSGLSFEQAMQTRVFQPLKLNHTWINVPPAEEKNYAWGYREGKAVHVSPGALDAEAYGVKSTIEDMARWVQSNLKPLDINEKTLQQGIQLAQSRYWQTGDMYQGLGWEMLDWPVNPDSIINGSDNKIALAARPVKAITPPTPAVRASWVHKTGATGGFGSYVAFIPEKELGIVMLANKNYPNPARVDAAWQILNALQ
#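 20 mM phosphate pH 7.0 + 0.01% (detergent screen) or 0.0001% Triton X-100; 5.3 nM AmpC reagent; cpd preinc 15 min RT; nitrocefin (800 uM stock) to start; A480 q20 s × 4 min; Activity was normalised to no-enzyme and no-compound control wells.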
# RE007 growth inh: less growth of the S. pombe RE007 Vpr strain | Potency, µM (highest dose often 92.2 µM), for the others: at the top dose activity change, negative = less growth, actives largely listed as inhibitors | S. pombe RE007 Vpr strain, BacTiter-Glo ATP luminescence, 24 h | AID 651644 | 360,000 compounds, 0.21% hits; active means well fitted falling curve with a large enough effect; inconclusive means small, poorly fitted or top-dose-only effect; inactive means no such curve, though single readings can be large or run the other way; further: nearly all actives have a fitted effect of over 50% in size
#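 Fission yeast RE007 carrying one integrated HIV-1 vpr copy, seeded at OD 0.01 in PMG+AL medium with 23 nL pinned compound. Grown 24 h at 30 degrees; viability read by BacTiter-Glo luminescence after 5 min.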
# AmpC no deterg: AmpC beta-lactamase inhibition without detergent | P00811 | AmpC nitrocefin hydrolysis, absorbance 480 nm, 0.0001% Triton | Potency, µM (series often up to 57.1 µM), without a hit: top-dose activity change, negative = inhibition, hits mostly inhibitors | 330,000 compounds, 0.52% hits | AID 485341;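 further: plate controls were no compound for no effect and no enzyme for full effect; nearly all actives have a fitted effect of over 20% in size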
#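 AmpC (5.3 nM in the dispensed reagent) in 20 mM phosphate pH 7.0 with 0.01% (detergent screen) or 0.0001% Triton X-100 was preincubated with compounds for 15 min at room temperature. Nitrocefin was then added from an 800 uM solution, and hydrolysis was followed at 480 nm.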
# * marks the source's active call; other numbers are inactive results; ? = inconclusive; · = no result given; ! = not confirmed by another sample; [ ] = another dose, or the depositor's remark. Only some compounds are listed: those with a hit (about 3.2% of all), similar ones and a draw of the others. Unless noted, the call rests on the fitted dose curve; in most records, active means well fitted curve in the direction sought with a large enough effect; inconclusive means small, poorly fitted or top-dose-only effect, or another doubt; inactive means no such curve, though single readings can be large; an effect the other way counts as inactive or inconclusive. Unless noted, on the % scale 0 is the no-effect control and ±100 the full control effect; potency means the concentration at half of the fitted maximal effect.
SMILES,Sm TGR block,AMA1 RON2 block,AmpC detergent,RE007 growth inh,AmpC no deterg
O=C(CN1CCN(Cc2ccc(F)cc2Cl)C1=O)NCCc1ccccc1,0%,4%,-7%,0%,28%
COc1ccc2cc3cc(C(=O)N4CCN(c5cccc(C(F)(F)F)c5)CC4)sc3nc2c1,1%,·,-2%,·,·
Clc1ccc(C(c2ccccc2)N2CCN(c3ccccn3)CC2)cc1 (stereo not given),-1%,?,0%,-27%,-11%
Cc1ccc(NC(=O)CCC(=O)N2Cc3ccccc3Oc3ncccc32)cc1Cl,35%,·,13%,·,·
Cc1ccc(S(=O)(=O)N(C)C(C)CCc2ccco2)cc1 (stereo not given),50µM*,0%,-4%,23%,-26%
O=S(=O)(c1ccccc1)c1cc(O)ccc1O,28µM*,23%,6%,-1%,-17%
NC1=C(Cl)C(=O)c2ccc(S(N)(=O)=O)cc2C1=O,·,-19%,·,-29%,·
COc1ccc(C(C[N+](=O)[O-])c2c(C)cc3ccccn23)cc1 (stereo not given),28µM*,-9%,-14%,?,-29%[11.4 µM]
Cc1nc2ncccn2c1-c1csc(Nc2ccc(N(C)C)cc2)n1,·,14µM*,-1%,7%,7%
COc1cccc(CNC(=O)Cc2ccc(NC(=O)N3CCCCc4ccccc43)cc2)c1OC,25%,·,3%,·,·
C/C=C(\C)C(=O)NCCN1C2=NC[C@H](Cc3ccc(O)cc3)N2C[C@H]1Cc1ccc(O)cc1,50µM*,-9%,5%,-9%,-13%
CCOc1ccc2oc(=O)cc(CN3CCN(c4cc(C)ccc4C)CC3)c2c1,-1%,·,-4%,·,·
COc1ccccc1CNS(=O)(=O)c1cccs1,-14%,5%,-1%,2%,-13%
O=C1/C(=C\c2ccco2)SC(=S)N1c1ccccc1,?,-7%,-14%,-11%,-15%
CCOc1ccccc1NC(=O)C1=C(C)Nc2ncnn2C1c1ccco1 (stereo not given),7%,·,22%,·,·
Cc1ccc(-c2noc(C3CCCN(C(=O)c4ccccc4)C3)n2)o1 (stereo not given),56µM*,0%,-15%,-3%,5%
CN1C(=O)C(=Cc2ccc(N3CCOCC3)o2)C(=O)N(C)C1=O,?,-3%,7%,-1%,-45%
CC(C)Cn1c(-c2ccco2)nc2c(c(=O)c3ccccc3n2C)c1=O,-21%,·,3%,·,-23%
CCOc1ccc(CCNC(=O)c2sc3nc4n(c(=O)c3c2C)CCCC4)cc1,0%,·,20%,·,·
COC(=O)c1sccc1NC(=O)C1C2C=CC(O2)C1C(=O)O (stereo not given),-8%,-8%,-14%,8%,-8%
CC(C)c1ccc2oc(-c3ccc(N)cc3)nc2c1,-10%,7%,-10%,40µM*,16%
Cc1ccc(CNC(=O)c2ccc(N3CCCC3)c(NC(=O)Nc3ccc(C)cc3)c2)cc1,4%,·,1%,·,·
CN(C)[C@@H]1C(=O)C(C(N)=O)=C(O)[C@@]2(O)C(=O)C3=C(O)c4c(O)cccc4[C@@](C)(O)C3[C@H](O)C12 (stereo not given in full),8.9µM*,1.4µM*!,?,0%,-33%
COc1ccc([N+](=O)[O-])c(S(=O)(=O)c2ccc(Cl)cc2)n1,?,-12%,-15%,13µM*,-46%
Cc1ccc(CNC(=O)CCc2nnc(Cc3ccc(-c4ccccc4)cc3)o2)o1,25µM*,6%,1%,-3%,95%
SMILES,Sm TGR block,AMA1 RON2 block,AmpC detergent,RE007 growth inh,AmpC no deterg
CC(=O)Nc1cccc(N2C(=O)CC(N3CCC(C(=O)N4CCCCC4)CC3)C2=O)c1 (stereo not given),20µM*,3%,?,12%,-27%
CCC1CCCCN1CCCNC(=O)c1ccc2c(c1)NC(=O)CN2C (stereo not given),-28%,14%,1%,-17%,-17%
O=[N+]([O-])c1ccc(/C=N/N2CCN(Cc3ccccc3)CC2)cc1,-13%,25µM*,-2%,-28%,-12%
O=C(Nc1c2c(nn1-c1ccc(Cl)cc1)CS(=O)(=O)C2)c1ccccc1F,-1%,·,0%,·,·
COc1ccc(C2NC3=C(CCCC3)C(C#N)(C#N)C2(C#N)C#N)cc1 (stereo not given),1.8µM*,·,5%,·,-21%
C=CCN1C(=O)N/C(=C/c2ccc(C)o2)C1=O,32µM*,10%,-4%,?,-17%
CC(C)(C)c1ccc(C(=O)Nc2ccc(Cl)cc2)cc1,-5%,8%,-8%,9%,-21%
CCc1ccc(NC(=O)CC2C(=O)N(c3ccc(OC)cc3)C(=O)N2Cc2ccc(OC)cc2)cc1 (stereo not given),-8%,·,-4%,·,·
COc1cc2c(cc1OC)C(C1C(=O)CC(C)(C)CC1=O)N(C(=O)CCl)CC2 (stereo not given),?,16%,-13%,-2%,-12%
Cc1cccc(N(CC(=O)NCc2ccccc2)C(=O)Cn2nnc(-c3ccc(C)o3)n2)c1,-14%,-6%,-18%,9%,-14%
Cc1cccc(CSc2nc(-c3cccs3)ccc2C#N)c1,0%,·,-1%,·,·
COc1ccccc1N1C(=O)C2ON(c3ccccc3)C(c3ccc(N(C)C)cc3)C2C1=O (stereo not given),5µM*,·,5%,·,-14%
O=C(C1=NN[C@@H]2C(=O)N(c3cccc(F)c3)C(=O)[C@H]12)c1cnccn1,3.2µM*,30%,1%,2%,-15%
N#CCCN(C(=O)CCl)c1cccc(Cl)c1,7.1µM*,-4%,5%,1%,1%
CN(Cc1ccccc1)C(=C(Cl)Cl)C(=C1NCCN1)[N+](=O)[O-],35µM*,25%,-6%,-1%,-18%
O=C(O)c1cccc(Cn2c(Cl)c(/C=N/NC(=O)c3cc4ccccc4cc3O)sc2=O)c1,32µM*,24%,1%,-7%,-31%
NC(=O)CN1C(=O)/C(=c2\sc3nc(=O)c(Cc4ccccc4)nn3c2=O)c2ccccc21,0.35µM*,7%,5%,-3%,-14%
CCOc1nc(NC(=O)NS(=O)(=O)Oc2ccccc2)nc(-c2ccccc2)n1,-6%,·,1%,·,·
O=C(CN1C(=O)c2cccnc2Oc2ccc(Cl)cc21)N1CCCCCC1,9%,-2%,4%,2%,18%
CCC(Sc1nnc(-c2ccc(OC)c(OC)c2)c(-c2ccc(OC)c(OC)c2)n1)C(=O)NC1CCCC1 (stereo not given),-4%,·,10%,·,·
CSc1ncc(/C=C2/C(=O)NC(=O)N(c3ccc(Cl)cc3)C2=O)cn1,5.6µM*,11%,-13%,-15%,-35%
